{"source": "PubChem BioAssay (NCATS)", "key": {"[1]": {"experiment": "qHTS of pediatric cancer cell lines to identify multiple opportunities for drug repurposing: Primary screen for Rh41 cells (AID 1347108);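 further: series mostly up to about 46 µM; luminescence drop marks cytotoxic hits; nearly all actives have a fitted effect of over 70% in size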", "how_it_was_run": "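Quantitative HTS format: each compound titrated (MIPE 11 points from 0.78 nM, NPC 8 points from 0.59 nM) onto cells plated 5 hours earlier. After 48 h at 37 degrees C, CellTiter-Glo luminescence was recorded.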"}, "[2]": {"experiment": "qHTS of pediatric cancer cell lines to identify multiple opportunities for drug repurposing: Primary screen for Rh30 cells (AID 1347107); further: series mostly up to about 46 µM; nearly all actives have a fitted effect of over 75% in size", "how_it_was_run": "(§1)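 Cells (500-1,000/well) in growth media were settled 5 h at 37 degrees C, then given compounds for 48 h. Viability was read as CellTiter-Glo luminescence. Primary runs used MIPE at 11 points (0.78 nM-46 µM) and NPC at 8 points (0.59 nM-46 µM); follow-ups used 11 points.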"}, "Furin (Homo sapiens)": {"target": "Furin (Homo sapiens) (UniProt P09958)", "sequence (P09958 whole entry, looked up)": "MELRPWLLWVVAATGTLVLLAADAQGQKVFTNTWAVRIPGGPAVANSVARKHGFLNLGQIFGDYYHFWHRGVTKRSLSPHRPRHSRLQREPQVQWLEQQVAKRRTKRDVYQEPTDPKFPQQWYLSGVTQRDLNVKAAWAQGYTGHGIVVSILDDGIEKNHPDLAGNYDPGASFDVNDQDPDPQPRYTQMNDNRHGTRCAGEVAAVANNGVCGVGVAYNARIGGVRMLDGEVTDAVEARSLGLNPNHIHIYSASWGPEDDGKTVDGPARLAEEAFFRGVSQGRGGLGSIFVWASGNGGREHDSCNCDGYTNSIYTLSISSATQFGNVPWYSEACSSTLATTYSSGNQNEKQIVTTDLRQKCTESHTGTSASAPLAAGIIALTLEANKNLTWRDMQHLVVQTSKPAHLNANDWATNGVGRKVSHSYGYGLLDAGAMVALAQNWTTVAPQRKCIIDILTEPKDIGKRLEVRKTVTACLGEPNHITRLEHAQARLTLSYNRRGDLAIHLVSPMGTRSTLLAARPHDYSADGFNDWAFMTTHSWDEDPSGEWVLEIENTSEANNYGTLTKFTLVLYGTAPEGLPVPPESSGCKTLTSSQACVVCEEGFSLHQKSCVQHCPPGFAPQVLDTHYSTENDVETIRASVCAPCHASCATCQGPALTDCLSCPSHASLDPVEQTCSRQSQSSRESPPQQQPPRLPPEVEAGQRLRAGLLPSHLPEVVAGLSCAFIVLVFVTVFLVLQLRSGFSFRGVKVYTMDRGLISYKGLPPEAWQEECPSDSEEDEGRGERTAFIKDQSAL", "experiment": "Furin counterscreen qHTS for Zika virus inhibitors (AID 1347149)", "how_it_was_run": "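Fluorogenic cleavage of BOC-RVRR-AMC (2 microM final, Km ~15 µM) was monitored (ex 340, em 450 nm) at 37C after 15 min RT preincubation of 5 nM furin with compounds in HEPES pH 7.0 buffer with CaCl2 and Triton X-100. Percent inhibition was fitted to a 4-parameter Hill curve.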"}, "[3]": {"experiment": "qHTS of pediatric cancer cell lines to identify multiple opportunities for drug repurposing: Confirmatory screen for LAN-5 cells (AID 1347113)", "how_it_was_run": "as §1"}, "[4]": {"experiment": "qHTS of pediatric cancer cell lines to identify multiple opportunities for drug repurposing: Confirmatory screen for DAOY cells (AID 1347114)", "how_it_was_run": "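Viability measured as metabolically active cells via CellTiter-Glo luminescence following 48 hours of compound exposure, 11-point dilutions in confirmatory testing. 500-1,000 cells/well plated 5 hours before dosing; controls were DMSO and 2.3 µM bortezomib.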"}, "[5]": {"experiment": "qHTS of pediatric cancer cell lines to identify multiple opportunities for drug repurposing: Confirmatory screen for NB-EBc1 cells (AID 1347115)", "how_it_was_run": "as §1"}, "[6]": {"experiment": "qHTS of pediatric cancer cell lines to identify multiple opportunities for drug repurposing: Confirmatory screen for MG 63 (6-TG R) cells (AID 1347119)", "how_it_was_run": "as §1"}, "[7]": {"experiment": "qHTS of pediatric cancer cell lines to identify multiple opportunities for drug repurposing: Confirmatory screen for Rh41 cells (AID 1347123)", "how_it_was_run": "as §1"}, "[8]": {"experiment": "qHTS of pediatric cancer cell lines to identify multiple opportunities for drug repurposing: Confirmatory screen for Rh18 cells (AID 1347125)", "how_it_was_run": "as §1"}, "[9]": {"experiment": "qHTS of pediatric cancer cell lines to identify multiple opportunities for drug repurposing: Confirmatory screen for Rh30 cells (AID 1347126)", "how_it_was_run": "as §1"}}, "note": "Records with an inconclusive call do not appear. Entries that show only a call come without a potency. Active and inactive are the calls of the source. The call rests on the fitted dose curve; in most records, active means well fitted curve in the direction sought with a large enough effect; inconclusive means small, poorly fitted or top-dose-only effect, or another doubt; inactive means no such curve, though single readings can be large; an effect the other way counts as inactive or inconclusive.", "data": [{"smiles": "CCN(CC)C(=O)N1CCN(C)CC1", "values": [{"measurement": "Potency", "setting": "[1]", "value": "inactive"}]}, {"smiles": "COC(=O)[C@@H]1CC2=CC(=O)CC[C@]2(C)[C@@]23O[C@@H]2C[C@@]2(C)[C@@H](CC[C@@]24CCC(=O)O4)[C@H]13", "values": [{"measurement": "Potency", "setting": "[1]", "value": "inactive"}]}, {"smiles": "NC(=O)c1cc[n+](CC2=C(C(=O)[O-])N3C(=O)[C@@H](NC(=O)Cc4cccs4)[C@H]3SC2)cc1", "values": [{"measurement": "Potency", "setting": "[1]", "value": "inactive"}]}, {"smiles": "O=S1(=O)c2cccc3cccc(c23)N1CCCN1CCN(c2ccc(F)cc2)CC1", "values": [{"measurement": "Potency", "setting": "[1]", "value": "inactive"}]}, {"smiles": "COc1cc2c(cc1OC)C(=O)C(CC1CCN(Cc3ccccc3)CC1)C2", "note": "(stereo unspecified)", "values": [{"measurement": "Potency", "setting": "[1]", "value": "inactive"}]}, {"smiles": "NC(CS)C(=O)O", "note": "(stereo unspecified)", "values": [{"measurement": "Potency", "setting": "[1]", "value": "inactive"}]}, {"smiles": "O=C(Nc1ccc(Oc2ccc(Cl)cc2)c(Cl)c1)c1cc(I)cc(I)c1O", "values": [{"measurement": "Potency", "setting": "[2]", "value": "inactive"}, {"measurement": "Potency", "setting": "[1]", "value": "inactive"}, {"measurement": "Potency", "setting": "Furin (Homo sapiens)", "value": "inactive"}]}, {"smiles": "O=C1c2ccccc2C(=O)C1c1ccccc1", "values": [{"measurement": "Potency", "setting": "[1]", "value": "inactive"}]}, {"smiles": "COC(=O)CCc1ccc(OCC(O)CNC(C)C)cc1", "note": "(stereo unspecified)", "values": [{"measurement": "Potency", "setting": "[1]", "value": "inactive"}]}, {"smiles": "N[C@H](Cc1c[nH]c2ccccc12)C(=O)O", "values": [{"measurement": "Potency", "setting": "[1]", "value": "inactive"}]}, {"smiles": "C[C@@H]1CN(CCCn2c3ccccc3c3ccccc32)C[C@H](C)N1", "values": [{"measurement": "Potency", "setting": "[2]", "value": "inactive"}, {"measurement": "Potency", "setting": "[1]", "value": "inactive"}, {"measurement": "Potency", "setting": "[3]", "value": "32.9 µM (active)"}, {"measurement": "Potency", "setting": "[4]", "value": "20.8 µM (active)"}, {"measurement": "Potency", "setting": "[5]", "value": "14.7 µM (active)"}, {"measurement": "Potency", "setting": "[6]", "value": "inactive"}, {"measurement": "Potency", "setting": "[7]", "value": "16.5 µM (active)"}, {"measurement": "Potency", "setting": "[8]", "value": "26.1 µM (active)"}, {"measurement": "Potency", "setting": "[9]", "value": "26.1 µM (active)"}]}, {"smiles": "CCCCC1=NC2(CCCC2)C(=O)N1Cc1ccc(-c2ccccc2-c2nn[nH]n2)cc1", "values": [{"measurement": "Potency", "setting": "[1]", "value": "inactive"}]}, {"smiles": "Nc1nc2ncc(CNc3ccc(C(=O)N[C@@H](CCC(=O)O)C(=O)O)cc3)nc2c(=O)[nH]1", "values": [{"measurement": "Potency", "setting": "[2]", "value": "inactive"}, {"measurement": "Potency", "setting": "[1]", "value": "inactive"}, {"measurement": "Potency", "setting": "Furin (Homo sapiens)", "value": "21.5 µM (active)"}]}, {"smiles": "COc1cc2c(cc1OC)[C@@H]1CC(=O)[C@@H](CC(C)C)CN1CC2", "values": [{"measurement": "Potency", "setting": "[1]", "value": "inactive"}]}]}
